The record followed here is PubChem BioAssay AID504725 (Broad Institute, 2011).

Molecules are shown by their SMILES. Results with a measured potency or affinity are listed apart. The source made the active and inactive calls. No rule for the calls is given here.

The assay addresses KSHV LANA C-terminal domain (residues 932-1162) binding to LBS DNA (UniProt O40947). Description: KSHV LANA DNA-binding disruption – biochemical, fluorescence polarization, cherry-picked samples, dose response (AID 504725). The note with it: MBP-C-LANA / FAM-LBS DNA fluorescence polarization; series mostly up to 35 µM. A general note: Polarisation of emitted light reports the rotation of a fluorescent probe.
In the case of `CC(OC(=O)c1cn(C)c2ccccc12)C(=O)N1CCCC1` (stereo not drawn), the compound was called inactive.
To `CCOC(=O)c1c(/N=C/c2c(O)n(-c3cccc(C)c3)c(=O)[nH]c2=O)sc2c1CCCC2` belongs “inactive”; to `O=c1c2ccccc2nc(/C=C\c2ccccc2[N+](=O)[O-])n1-c1ccccc1O`, “inactive”; to `CC(C)CC(=O)Nc1ccc(S(=O)(=O)N2CC3CC(C2)c2cccc(=O)n2C3)cc1` (stereo not drawn), “inactive”.
Turning to `CN(C)C1C(=O)C(C(N)=O)=C(O)C2(O)C(=O)C3=C(O)c4c(O)cccc4C(C)(O)C3C(O)C12` (stereo not drawn), the call was inactive.
As for `COCCNC(=O)Cn1cc(/C=C2\C(=O)NC(=O)N(c3cccc(C)c3C)C2=O)c2ccccc21`, the result was inactive.
For the compound `O=c1[nH]c(=O)n(C2CCCCC2)c(O)c1C=Nc1ccc(N2CCOCC2)cc1`, the compound was classed as inactive.
`CCCCc1ccc(C(=O)O)nc1`: the outcome was inactive.
`Cc1cc(=O)oc2cc(OCC(=O)N3CCN(Cc4ccc5c(c4)OCO5)CC3)ccc12`: the call was inactive.
To `CC(Cc1ccccc1)NC(=O)NC(C)Cc1ccccc1` (stereo not drawn) belongs “inactive”.
In the case of `Cc1cc(OCC(=O)OC(C)(C)C)c2c3c(c(=O)oc2c1)CCC3`, the call was inactive.
Consider `COC(=O)C1=C(c2ccc(OC(F)(F)F)cc2)C[C@@H]2CC[C@H]1N2C(=O)NC1CCCCC1`, for which the compound was classed as inactive.
For the compound `CCn1c(O)c(N=Nc2cccc(S(=O)(=O)N3CCOCC3)c2)c(=O)n(CC)c1=S`, the compound was called inactive.
